Source: paper PMC4336329 (PLoS ONE, 2015)
Out of some 310,000 compounds screened, about 14,000 (4.5%) showed an effect of 50% or more. Effects have a minus sign here. The list comes from a sample in which strong results are over-represented; it also holds similar structures and randomly drawn compounds.

Each compound was assayed against human ether-à-go-go-related gene (hERG) potassium channel (human, UniProt Q12809) (assay: primary screen, population patch clamp on CHO cells stably expressing hERG; higher = less effect of the substance).
Chain of human ether-à-go-go-related gene (hERG) potassium channel (Q12809 whole entry, looked up): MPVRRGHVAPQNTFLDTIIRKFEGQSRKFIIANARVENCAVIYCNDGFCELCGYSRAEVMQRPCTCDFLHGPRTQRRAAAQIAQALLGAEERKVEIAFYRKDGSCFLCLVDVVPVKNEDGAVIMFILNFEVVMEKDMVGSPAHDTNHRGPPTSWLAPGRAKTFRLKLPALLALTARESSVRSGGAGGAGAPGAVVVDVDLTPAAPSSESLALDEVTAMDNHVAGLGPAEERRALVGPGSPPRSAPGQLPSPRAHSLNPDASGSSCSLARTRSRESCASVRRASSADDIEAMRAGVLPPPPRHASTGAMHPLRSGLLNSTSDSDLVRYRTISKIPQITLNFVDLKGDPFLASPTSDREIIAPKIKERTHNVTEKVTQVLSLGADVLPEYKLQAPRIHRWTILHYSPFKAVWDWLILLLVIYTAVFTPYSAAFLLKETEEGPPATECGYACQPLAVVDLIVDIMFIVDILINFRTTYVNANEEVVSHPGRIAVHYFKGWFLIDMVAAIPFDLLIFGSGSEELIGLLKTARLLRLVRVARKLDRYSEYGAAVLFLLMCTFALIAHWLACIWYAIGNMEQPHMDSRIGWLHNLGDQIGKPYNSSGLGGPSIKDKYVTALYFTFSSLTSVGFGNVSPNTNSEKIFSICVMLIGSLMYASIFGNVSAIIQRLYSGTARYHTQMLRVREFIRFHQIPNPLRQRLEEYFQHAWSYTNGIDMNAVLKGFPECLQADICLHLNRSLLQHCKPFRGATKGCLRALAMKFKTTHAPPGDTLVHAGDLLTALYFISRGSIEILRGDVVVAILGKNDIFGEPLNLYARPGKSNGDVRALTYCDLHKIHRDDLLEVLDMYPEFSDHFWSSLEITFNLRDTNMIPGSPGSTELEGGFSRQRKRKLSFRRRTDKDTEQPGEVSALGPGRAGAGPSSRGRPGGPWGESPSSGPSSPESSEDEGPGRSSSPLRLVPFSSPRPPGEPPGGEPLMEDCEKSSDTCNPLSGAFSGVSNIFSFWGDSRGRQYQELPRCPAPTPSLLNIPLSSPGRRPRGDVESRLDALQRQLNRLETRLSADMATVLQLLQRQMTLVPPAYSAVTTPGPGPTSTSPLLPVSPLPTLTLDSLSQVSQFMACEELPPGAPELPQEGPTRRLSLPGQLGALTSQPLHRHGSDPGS
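Further: peak tail current of the secondary pulse compared with the same well before compound.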

SMILES	hERG current change (%, negative = inhibition) at 10uM
CC(=O)Nc1ccc(C(=O)OCc2ccc(F)cc2)cc1	-10.9%
CN(C)CC1CCCCC1OC(=O)c1ccc(Br)cc1.Cl (stereo not drawn)	-7.82%
COC(=O)c1ccc(CN2CCN(Cc3ccccc3)C(CCO)C2)cc1 (stereo not drawn)	-16.5%
O=C(Nc1cccc(-n2cccn2)c1)C1CCCN(Cc2cccc(F)c2F)C1 (stereo not drawn)	-17.8%
Cc1cccc(C(=O)N=c2c(C#N)cc3c(=O)n4cccc(C)c4nc3n2Cc2ccco2)c1	-65%
COc1ccc(CCNCc2ccc(OCc3ccccc3)cc2)cc1	-41.6%
CCOC(=O)N1CCN(CCC(=O)Nc2ccc(C)cc2)CC1	4.65%
Cc1noc(C)c1COc1ccccc1C(=O)NC(C)c1ccc(Cl)cc1 (stereo not drawn)	-55.8%
CN(C)c1nc(N)ncc1-c1ccc(Oc2ccccc2)cc1	18%
O=C(O)/C(=C\c1cccc(C(F)(F)F)c1)c1ccc(S(=O)(=O)N2CCCC2)s1	5.74%
CCOC(=O)C1(Cc2ccccc2Cl)CCN(C(=O)CN2CCOC2=O)CC1	8.88%
CN(C)C(=O)CCC(=O)N1CCCC(N2CCN(c3cccc(C(F)(F)F)c3)CC2)C1 (stereo not drawn)	-12.3%
Cc1c(C)c2cc3c(C)coc3cc2oc1=O	10.5%
Cc1ccc(C(=O)Oc2cccc(NC(=O)c3ccccc3)c2)cc1C	19.2%
Cc1cc(N2CCN(C(=O)OC(C)(C)C)CC2)n2ncnc2n1	-27.5%
Cc1cc(C)c2sc(N(CCCN(C)C)C(=O)c3ccc(S(=O)(=O)N4CCCc5ccccc54)cc3)nc2c1.Cl	0.702%
CC(C)CN1CCC(=O)N([C@H](CO)Cc2ccccc2)CC1	6.64%
COc1ccc(-c2cc(C(F)F)n3ncc(C(=O)N4CCN(C(=O)c5ccco5)CC4)c3n2)cc1	-34.8%
CC1(C)Cc2c(cnn2-c2cccc(F)c2)C(NC(=O)CCc2cnccn2)C1 (stereo not drawn)	-28.4%
CC(Oc1ccccc1)C(=O)N1CCN(C(=O)C(C)Oc2ccccc2)CC1 (stereo not drawn)	8.52%
CCCCc1cc(=O)oc2c(C)c(OCC(=O)N3CCCC3)ccc12	-64.8%
Cc1ccc(-n2nc3c(c2NC(=O)CC(C)C)CS(=O)(=O)C3)c(C)c1	25%
Cc1cc(C)cc(N(CCC(=O)Nc2nnc(C3CC3)s2)S(=O)(=O)c2ccc(Cl)cc2)c1	4.63%

SMILES	hERG current change (%, negative = inhibition) at 10uM
C[C@H]1CCCC(=O)CCCCCc2cc(O)cc(O)c2C(=O)O1	-0.0905%
O=C(c1ccc(Br)o1)N1CCN(CCc2ccncc2)CC1	-69.8%
Cc1ccc(S(=O)(=O)N(CC(O)CN2C(=O)NC(C)(C)C2=O)c2ccccc2)cc1 (stereo not drawn)	-37.7%
O=C1c2cccnc2C(=O)N1Cc1ccc(S(=O)(=O)NCc2ccco2)s1	16.2%
COCCCn1c(-c2cccc(Cl)c2)nc2c1c(=O)[nH]c(=O)n2Cc1ccccc1	-0.77%
COc1ccc(CN2C(=O)c3ccccc3C2=O)cc1C(=O)Nc1ccccc1N1CCOCC1	-10.7%
CCOC(=O)C1(CCOC)CCN(Cc2ccc3nonc3c2)CC1	-10.5%
CCOc1ccc(CNC(=O)CCS(=O)(=O)Cc2cccc(Cl)c2)cc1OC	-12.1%
Cc1occc1-c1nnc(SCC(=O)N2CCN(c3ccccc3)CC2)n1C	-27.8%
CC(/C=N/Nc1nnc(C)c(=O)[nH]1)=C\c1ccccc1	-10.5%
O=C(Nc1cccc(Cl)c1)OC1CN2CCC1CC2 (stereo not drawn)	29.5%
Cc1cccc(C)c1N(CC(O)Cn1c2ccccc2c2ccccc21)S(C)(=O)=O (stereo not drawn)	18.6%
CC(C)N1CCN(Cc2cccc(-n3cccn3)c2)CC1CCO (stereo not drawn)	-12.3%
Cn1c(=O)c2ncn(CC(=O)Nc3nc(-c4ccc(Cl)cc4)cs3)c2n(C)c1=O	12.1%
Cc1cccc(CN2CCCC(C(=O)N3CCc4ccccc4C3)C2)c1.O=C(O)C(=O)O (stereo not drawn)	-51.3%
O=[N+]([O-])c1cccc(N/N=C/c2cccc(O)c2O)c1	16.7%
CCOc1ccc(CN2CCN(C3CCSCC3)CC2CCO)cc1 (stereo not drawn)	-74.3%
Cc1ccc2c(c1)nnn2C1CCN(S(=O)(=O)c2cccc(S(=O)(=O)N(C)C)c2)CC1	-16.7%
CCCCN(CCCC)CCNC(=O)c1cn(C)c2ccc(S(=O)(=O)N(C)C3CCCCC3)cc2c1=O	-76.7%
Cc1ccc(NC2=Nc3ccccc3CC2)cc1	-18.2%
O=C(C1=C[C@H](c2coc3ccccc3c2=O)C[C@H](OCCCCO)O1)N1CCN(Cc2ccccc2)CC1	-61.5%
Cc1cc(OCCN2CCCCCC2)ccc1[N+](=O)[O-].O=C(O)C(=O)O	-46.2%
